{"source": "PubChem BioAssay (EPA / NIEHS)", "note": "Records with an inconclusive call do not appear. Some structures have more than one record in an assay (separate samples or runs), and their calls can disagree. The source made the active and inactive calls. Rule for the calls: active = hit-call score of the fitted dose curve at least 0.9, where 1 is the maximum; inconclusive = response in the unintended direction; inactive = score below 0.9.", "data": [{"target": "Estrogen receptor (Homo sapiens) (UniProt P03372)", "sequence (P03372 whole entry, looked up)": "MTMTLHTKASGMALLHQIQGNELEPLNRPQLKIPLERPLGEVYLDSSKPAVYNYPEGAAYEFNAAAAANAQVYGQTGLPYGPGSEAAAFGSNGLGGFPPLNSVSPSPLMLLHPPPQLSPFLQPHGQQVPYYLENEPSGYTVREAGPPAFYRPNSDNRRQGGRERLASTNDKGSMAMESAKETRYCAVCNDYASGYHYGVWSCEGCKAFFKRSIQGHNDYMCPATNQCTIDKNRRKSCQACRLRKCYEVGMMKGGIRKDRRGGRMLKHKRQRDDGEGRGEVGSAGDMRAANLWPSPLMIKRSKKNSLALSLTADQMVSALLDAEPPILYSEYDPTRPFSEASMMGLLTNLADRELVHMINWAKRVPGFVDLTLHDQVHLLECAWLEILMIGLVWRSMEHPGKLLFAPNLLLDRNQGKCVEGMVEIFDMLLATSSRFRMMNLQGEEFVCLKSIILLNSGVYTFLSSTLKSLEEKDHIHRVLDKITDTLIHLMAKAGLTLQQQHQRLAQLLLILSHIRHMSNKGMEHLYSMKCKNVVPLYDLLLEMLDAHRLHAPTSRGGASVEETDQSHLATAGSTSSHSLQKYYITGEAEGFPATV", "assay": "OT_ERa_GFPERaERE_0120: Odyssey Thera (OT) 2-hour HeLa Transcription Induction Assay for Estrogen Receptor (AID 2283382)", "outline": "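Cells (human cervical HeLa) receive compound, incubate 2 hours, then are imaged for fluorescent reporter induction. Images are quantified by high content analysis, and activity is fitted as gain of signal against DMSO.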", "values": [{"smiles": "O=S1(=O)CCCO1", "outcome": "inactive"}, {"smiles": "NC(=O)N(O)[C@@H]1COc2cc(OCc3ccccc3)ccc21", "outcome": "inactive"}, {"smiles": "OCCNCCO", "outcome": "inactive"}, {"smiles": "O=C1CN(N=Cc2ccc([N+](=O)[O-])o2)C(=O)N1", "outcome": "inactive"}, {"smiles": "O=C(O)c1ccc2c(c1)nc(C(=O)NC1CCN(C3CC3)CC1)n2Cc1cc(-c2ccc(Cl)s2)on1", "outcome": "inactive"}, {"smiles": "CCOc1ccc2[nH]cc(C(=O)NCc3ccccc3)c(=O)c2n1", "outcome": "inactive"}, {"smiles": "CCCCCCCC/C=C\\CCCCCCCC(=O)OC[C@@H](O)[C@H]1OC[C@H](O)[C@H]1O", "outcome": "inactive"}, {"smiles": "Cn1cc[nH]c1=S", "outcome": "inactive"}, {"smiles": "CCCCN1C(=O)[C@@H]([C@H](O)C2CCCCC2)NC(=O)C12CCN(Cc1ccc(Oc3ccc(C(=O)O)cc3)cc1)CC2", "outcome": "inactive"}]}, {"target": "Bile acid receptor (Homo sapiens) (UniProt Q96RI1)", "sequence (Q96RI1 whole entry, looked up, the tested form may be a part)": "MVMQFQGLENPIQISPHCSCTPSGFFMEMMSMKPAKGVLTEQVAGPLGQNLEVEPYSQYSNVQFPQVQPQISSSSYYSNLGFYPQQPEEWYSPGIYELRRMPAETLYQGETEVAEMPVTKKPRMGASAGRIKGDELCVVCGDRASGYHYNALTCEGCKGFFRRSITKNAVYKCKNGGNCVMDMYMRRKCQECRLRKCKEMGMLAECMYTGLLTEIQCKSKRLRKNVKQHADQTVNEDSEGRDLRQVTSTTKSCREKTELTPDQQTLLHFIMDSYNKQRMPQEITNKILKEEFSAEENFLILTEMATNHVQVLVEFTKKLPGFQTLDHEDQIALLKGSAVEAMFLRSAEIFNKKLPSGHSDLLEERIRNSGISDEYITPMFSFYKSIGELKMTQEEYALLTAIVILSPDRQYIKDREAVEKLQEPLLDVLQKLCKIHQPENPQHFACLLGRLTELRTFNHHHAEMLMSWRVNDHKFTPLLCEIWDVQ", "assay": "OT_FXR_FXRSRC1_0480: Odyssey Thera (OT) 8-hour HEK293T Protein-Complementation Assay for Farnesoid X receptor/SRC-1 Co-activator (AID 2283383)", "outline": "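PCA, HEK293T, 8 h compound exposure; FXR–SRC-1 binding reconstitutes split reporter; fluorescence intensity; positive-direction fit vs DMSO.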", "values": [{"smiles": "COCc1nnc(-c2ccc[n+]([O-])c2)n1-c1c(Cl)c(Cl)cc2[nH]c(=O)c(=O)[nH]c12", "outcome": "inactive"}, {"smiles": "O=C(O)[C@H](O)[C@@H](O)C(=O)O", "outcome": "inactive"}, {"smiles": "C[C@@H](Oc1ccc(CNC(=O)c2cccnc2Oc2ccc3c(c2)OCO3)c(F)c1)C(=O)O", "outcome": "inactive"}, {"smiles": "CC(C)CC(C)O", "note": "(stereo not drawn)", "outcome": "inactive"}, {"smiles": "O=C(O)c1cccc(C(=O)O)c1", "outcome": "inactive"}, {"smiles": "Cn1c(=O)c2[nH]cnc2n(C)c1=O", "outcome": "inactive"}, {"smiles": "NC(=O)N(O)[C@@H]1COc2cc(OCc3ccccc3)ccc21", "outcome": "inactive"}, {"smiles": "O=C(O)c1ccc2c(c1)nc(C(=O)NC1CCN(C3CC3)CC1)n2Cc1cc(-c2ccc(Cl)s2)on1", "outcome": "inactive"}, {"smiles": "CCOc1ccc2[nH]cc(C(=O)NCc3ccccc3)c(=O)c2n1", "outcome": "inactive"}]}, {"target": "Bile acid receptor (Homo sapiens) (UniProt Q96RI1)", "assay": "OT_FXR_FXRSRC1_1440: Odyssey Thera (OT) 24-hour HEK293T Protein-Complementation Assay for Farnesoid X receptor/SRC-1 Co-activator (AID 2283384)", "outline": "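Measures ligand-driven FXR–SRC-1 co-activator recruitment in HEK293T via fragment complementation, fluorescence intensity at 24 h. DMSO served as negative control and baseline for gain-of-signal fitting.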", "values": [{"smiles": "O=C(O)[C@H](O)[C@@H](O)C(=O)O", "outcome": "inactive"}, {"smiles": "O=C(O)c1cccc(C(=O)O)c1", "outcome": "inactive"}, {"smiles": "Cc1ncc([C@@H](CCCCCCc2ccc3c(n2)NCCC3)CC(=O)O)cn1", "outcome": "inactive"}, {"smiles": "Cn1c(=O)c2[nH]cnc2n(C)c1=O", "outcome": "inactive"}, {"smiles": "OC[C@H]1O[C@@](CO)(O[C@H]2O[C@H](CO)[C@@H](O)[C@H](O)[C@H]2O)[C@@H](O)[C@@H]1O", "outcome": "inactive"}, {"smiles": "NC(=O)N(O)[C@@H]1COc2cc(OCc3ccccc3)ccc21", "outcome": "inactive"}, {"smiles": "O=C(O)c1ccc2c(c1)nc(C(=O)NC1CCN(C3CC3)CC1)n2Cc1cc(-c2ccc(Cl)s2)on1", "outcome": "inactive"}, {"smiles": "CCOc1ccc2[nH]cc(C(=O)NCc3ccccc3)c(=O)c2n1", "outcome": "inactive"}]}, {"target": "Retinoic acid receptor RXR-alpha (Homo sapiens) (UniProt P19793)", "sequence (P19793 whole entry, looked up, the tested form may be a part)": "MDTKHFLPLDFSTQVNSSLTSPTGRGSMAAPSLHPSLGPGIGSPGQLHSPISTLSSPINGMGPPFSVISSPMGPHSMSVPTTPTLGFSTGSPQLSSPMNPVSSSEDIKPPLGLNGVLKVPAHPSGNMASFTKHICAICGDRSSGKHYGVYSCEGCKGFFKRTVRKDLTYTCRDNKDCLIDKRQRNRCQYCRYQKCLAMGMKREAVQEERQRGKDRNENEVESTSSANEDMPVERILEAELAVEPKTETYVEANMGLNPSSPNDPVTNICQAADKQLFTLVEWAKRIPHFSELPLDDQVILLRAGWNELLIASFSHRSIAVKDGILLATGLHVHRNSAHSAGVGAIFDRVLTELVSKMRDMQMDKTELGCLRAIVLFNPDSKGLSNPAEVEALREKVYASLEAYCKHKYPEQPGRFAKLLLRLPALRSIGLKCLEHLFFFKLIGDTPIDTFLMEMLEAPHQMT", "assay": "OT_NURR1_NURR1RXRa_0480: Odyssey Thera (OT) 8-hour HEK293T Protein Complementation Assay for Nurr1/retinoid X receptor (RXR) (AID 2283385)", "outline": "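Interaction of bait and prey reconstitutes a functional reporter, whose fluorescence was measured in HEK293T cells dosed with compound for 8 hours. Signal gain relative to DMSO defined the single endpoint.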", "values": [{"smiles": "COCc1nnc(-c2ccc[n+]([O-])c2)n1-c1c(Cl)c(Cl)cc2[nH]c(=O)c(=O)[nH]c12", "outcome": "inactive"}, {"smiles": "O=C(O)[C@H](O)[C@@H](O)C(=O)O", "outcome": "inactive"}, {"smiles": "CCCCCCCCCCCCCCO", "outcome": "inactive"}, {"smiles": "CCc1cccc(CC)c1N", "outcome": "inactive"}, {"smiles": "NC(=O)NN=Cc1ccc([N+](=O)[O-])o1", "outcome": "inactive"}, {"smiles": "CCCCCOC(C)=O", "outcome": "inactive"}, {"smiles": "O=c1[nH]cnc2c1ncn2[C@H]1CC[C@@H](CO)O1", "outcome": "inactive"}, {"smiles": "C[C@@H](Oc1ccc(CNC(=O)c2cccnc2Oc2ccc3c(c2)OCO3)c(F)c1)C(=O)O", "outcome": "inactive"}, {"smiles": "NC(N)=O", "outcome": "inactive"}, {"smiles": "c1ccc2ncccc2c1", "outcome": "inactive"}, {"smiles": "CC(C)CC(C)O", "note": "(stereo not drawn)", "outcome": "inactive"}, {"smiles": "OC(Cn1cncn1)(Cn1cncn1)c1ccc(F)cc1F", "outcome": "inactive"}, {"smiles": "CC(=O)c1ccccc1", "outcome": "inactive"}, {"smiles": "Cc1ncc([C@@H](CCCCCCc2ccc3c(n2)NCCC3)CC(=O)O)cn1", "outcome": "inactive"}, {"smiles": "C=CN1CCCC1=O", "outcome": "inactive"}, {"smiles": "CCCCOC(=O)c1ccccc1", "outcome": "inactive"}, {"smiles": "CC1(C)C(=O)N(Cl)C(=O)N1Cl", "outcome": "inactive"}, {"smiles": "CCCCCCOC(=O)CC(CC(=O)OCCCCCC)(OC(=O)CCC)C(=O)OCCCCCC", "outcome": "inactive"}, {"smiles": "CCCCCCCC1CCC(=O)O1", "note": "(stereo not drawn)", "outcome": "inactive"}, {"smiles": "Cn1c(=O)c2[nH]cnc2n(C)c1=O", "outcome": "inactive"}, {"smiles": "OC[C@H]1O[C@@](CO)(O[C@H]2O[C@H](CO)[C@@H](O)[C@H](O)[C@H]2O)[C@@H](O)[C@@H]1O", "outcome": "inactive"}, {"smiles": "CCCc1ccccc1", "outcome": "inactive"}, {"smiles": "NNC(=O)c1ccncc1", "outcome": "inactive"}, {"smiles": "O=S1(=O)CCCO1", "outcome": "inactive"}, {"smiles": "NC(=O)N(O)[C@@H]1COc2cc(OCc3ccccc3)ccc21", "outcome": "inactive"}, {"smiles": "OCCNCCO", "outcome": "inactive"}, {"smiles": "O=C(O)c1ccc2c(c1)nc(C(=O)NC1CCN(C3CC3)CC1)n2Cc1cc(-c2ccc(Cl)s2)on1", "outcome": "inactive"}, {"smiles": "CCCCCCCC/C=C\\CCCCCCCC(=O)OC[C@@H](O)[C@H]1OC[C@H](O)[C@H]1O", "outcome": "inactive"}, {"smiles": "Cn1cc[nH]c1=S", "outcome": "inactive"}, {"smiles": "CCCCN1C(=O)[C@@H]([C@H](O)C2CCCCC2)NC(=O)C12CCN(Cc1ccc(Oc3ccc(C(=O)O)cc3)cc1)CC2", "outcome": "inactive"}]}, {"target": "Retinoic acid receptor RXR-alpha (Homo sapiens) (UniProt P19793)", "assay": "OT_NURR1_NURR1RXRa_1440: Odyssey Thera (OT) 24-hour HEK293T Protein Complementation Assay for Nurr1/retinoid X receptor (RXR) (AID 2283386)", "outline": "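Steps: fragment-tagged Nurr1 and RXRα expressed in HEK293T; compounds added; after 24 h, complemented reporter quantified by fluorescence intensity; signal increase over DMSO fitted as the single endpoint.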", "values": [{"smiles": "COCc1nnc(-c2ccc[n+]([O-])c2)n1-c1c(Cl)c(Cl)cc2[nH]c(=O)c(=O)[nH]c12", "outcome": "inactive"}, {"smiles": "O=C(O)[C@H](O)[C@@H](O)C(=O)O", "outcome": "inactive"}, {"smiles": "CCCCCCCCCCCCCCO", "AC50": "74.3 µM (active)", "outcome": "inactive"}, {"smiles": "CCc1cccc(CC)c1N", "outcome": "inactive"}, {"smiles": "NC(=O)NN=Cc1ccc([N+](=O)[O-])o1", "outcome": "inactive"}, {"smiles": "CCCCCOC(C)=O", "outcome": "inactive"}, {"smiles": "O=c1[nH]cnc2c1ncn2[C@H]1CC[C@@H](CO)O1", "outcome": "inactive"}, {"smiles": "OCC(CO)(CO)CO", "outcome": "inactive"}, {"smiles": "C[C@@H](Oc1ccc(CNC(=O)c2cccnc2Oc2ccc3c(c2)OCO3)c(F)c1)C(=O)O", "outcome": "inactive"}, {"smiles": "NC(N)=O", "outcome": "inactive"}, {"smiles": "c1ccc2ncccc2c1", "outcome": "inactive"}, {"smiles": "CC(C)CC(C)O", "note": "(stereo not drawn)", "outcome": "inactive"}, {"smiles": "OC(Cn1cncn1)(Cn1cncn1)c1ccc(F)cc1F", "outcome": "inactive"}, {"smiles": "CC(=O)c1ccccc1", "outcome": "inactive"}, {"smiles": "O=C(O)CO", "outcome": "inactive"}, {"smiles": "Cc1ncc([C@@H](CCCCCCc2ccc3c(n2)NCCC3)CC(=O)O)cn1", "outcome": "inactive"}, {"smiles": "C=CN1CCCC1=O", "outcome": "inactive"}, {"smiles": "CCCCOC(=O)c1ccccc1", "outcome": "inactive"}, {"smiles": "CC1(C)C(=O)N(Cl)C(=O)N1Cl", "outcome": "inactive"}, {"smiles": "Cn1c(=O)c2[nH]cnc2n(C)c1=O", "outcome": "inactive"}, {"smiles": "OC[C@H]1O[C@@](CO)(O[C@H]2O[C@H](CO)[C@@H](O)[C@H](O)[C@H]2O)[C@@H](O)[C@@H]1O", "outcome": "inactive"}, {"smiles": "CCCc1ccccc1", "outcome": "inactive"}, {"smiles": "NNC(=O)c1ccncc1", "outcome": "inactive"}, {"smiles": "O=S1(=O)CCCO1", "outcome": "inactive"}, {"smiles": "NC(=O)N(O)[C@@H]1COc2cc(OCc3ccccc3)ccc21", "outcome": "inactive"}, {"smiles": "OCCNCCO", "outcome": "inactive"}, {"smiles": "O=C(O)c1ccc2c(c1)nc(C(=O)NC1CCN(C3CC3)CC1)n2Cc1cc(-c2ccc(Cl)s2)on1", "outcome": "inactive"}, {"smiles": "CCOc1ccc2[nH]cc(C(=O)NCc3ccccc3)c(=O)c2n1", "outcome": "inactive"}, {"smiles": "CCCCCCCC/C=C\\CCCCCCCC(=O)OC[C@@H](O)[C@H]1OC[C@H](O)[C@H]1O", "outcome": "inactive"}, {"smiles": "Cn1cc[nH]c1=S", "outcome": "inactive"}, {"smiles": "CCCCN1C(=O)[C@@H]([C@H](O)C2CCCCC2)NC(=O)C12CCN(Cc1ccc(Oc3ccc(C(=O)O)cc3)cc1)CC2", "outcome": "inactive"}]}]}
